# Hit rate of the full screen: of about 310,000 compounds, about 11,000 (3.5%) were called active. Roughly 8% stayed inconclusive and do not appear here. The call rests on the fitted dose curve; in most records, active means well fitted inhibition curve with a large enough effect; inconclusive means small, poorly fitted or top-dose-only effect, or effect the other way; inactive means flat fitted curve, though single readings scatter. The sample as a whole holds a higher share of actives than the screen did.
# Assay: VP16 counterscreen qHTS for inhibitors of ROR gamma transcriptional activity;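 further: Gal4-VP16 expression switched on by copper sulfate through the metallothionein promoter; nearly all actives have a fitted effect of over 50% in size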
# Details: Drosophila S2 Gal4-VP16 UAS-luciferase, luminescence, 20 h; series mostly up to 53.6 µM; activity, negative = inhibition: at the top concentration
# From the text: NIH Molecular Libraries Probe Production Network [MLPCN]
# NIH Chemical Genomics Center [NCGC]
# Assay Provider: Dan Littman, New York University
# The retinoic acid-related orphan receptor (ROR) gamma is a transcription factor that has a central role in the differentiation of Th17 cells, a subset of T helper cells that secrete the inflammatory cytokines IL-17, IL-17F, and IL-22. Th17 cells have been implicated in graft versus host disease, autoimmune disease and asthma. ROR gamma is induced in naive T helper cells in the presence of TGF-beta combined with IL-6, IL-21, or IL-23, and thereafter directs the expression of the Th17 lineage cytokines. To identify nonspecific inhibitors, a Drosophila Schneider cell line was stably transfected with two vectors: a gene expressing a fusion of the Gal4 DNA binding domain and VP16 transactivation domain under the control of the metallothionine promoter and a Photinus luciferase reporter regulated by the Gal4 binding site enhancer, UAS. […] Small molecule inhibitors that inhibit components common to the RORgt and VP16 assays, such as the Gal4 DNA binding domain or the UAS luciferase reporter, will be active in both assays and thus scored as nonspecific.
# For screening, 600 cells in 4 uL/well were dispensed into white solid 1536-well plates (Grenier) using a solenoid-based dispenser. Following transfer of 23 nL compound or DMSO vehicle by a pin tool, the plates were incubated 1 hr at ambient temperature, and 1 uL/well copper sulfate (700 uM final concentration) was added. The plates were centrifuged 15 s at 1000 RPM and incubated 20 hr at ambient temperature. After addition of 1.5 uL Photinus luciferase detection reagent, the plates were incubated 10 min at ambient temperature and then read by a ViewLux (Perkin Elmer) to detect luminescence.
# On the % scale 0 is the no-effect control and ±100 the full control effect; potency means the concentration at half of the fitted maximal effect.
Structure (SMILES),Potency,"activity, negative = inhibition"
CNC(C)[C@@H](O)c1ccccc1 (stereo partly drawn),,9.08% (inactive)
CCCCC(=O)N/N=C/c1c(O)n(-c2ccccc2)c(=O)[nH]c1=O,,1.03% (inactive)
CC(C)(O)c1[se]c2ccccc2c1I,,-17.8% (inactive)
Cc1nc2ccccn2c1P(=S)(N1CCCCC1)N1CCCCC1,11.2 µM (active),
Clc1ccccc1,,-4.14% (inactive)
CC(=O)c1c(O)c(C)c(O)c(Cc2c(O)c3c(c(C(=O)/C=C\c4ccccc4)c2O)OC(C)(C)C=C3)c1O,,-0.988% (inactive)
CN1CCN(C(=O)O[C@@H]2c3nccnc3C(=O)N2c2ccc(Cl)cn2)CC1,,-7.9% (inactive)
CCCCC#N,,10.3% (inactive)
CC[C@@H]1CN2CC[C@@H]1C[C@H]2[C@H](O)c1ccnc2ccc(OC)cc12,,9.73% (inactive)
Cc1cccc(N2C(=O)NC(=O)/C(=C\c3cnn(-c4ccccc4)c3)C2=O)c1,12.6 µM (active),
COC1=C[C@]23CCCN2CCc2cc4c(cc2[C@@H]3[C@@H]1O)OCO4,,-7.05% (inactive)
CCN1C[C@]2(C)CC[C@H](O)[C@@]34[C@@H]5CC6[C@@H](OC)C[C@@](O)([C@@H]5[C@@H]6O)[C@H](C[C@@H]23)[C@H]14,,2.08% [at 17 µM] (inactive)
c1ccc(N2CC[C@@]3(CCCNC3)C2)nc1,,-11.8% (inactive)
CC[C@H]1CN2CCc3cc(OC)c(OC)cc3[C@@H]2C[C@@H]1C[C@H]1NCCc2cc(OC)c(OC)cc21,1.26 µM (active),
COc1ccc(C2Oc3c(I)c(OC)cc(OC)c3CC2O)cc1OC (stereo not drawn),,7.75% (inactive)
CC(C)(c1ccccc1)c1ccc(O)cc1,,7.15% (inactive)
CCN1C[C@@]2(COC)CC[C@H](OC)[C@]34[C@@H]1[C@]1(OCO[C@@]15C[C@@H](OC)C1C[C@H]3[C@H]5[C@@H]1OC)[C@H](O)[C@@H]24,,2.2% [at 17 µM] (inactive)
COC(=O)N1C(c2ccccc2)C1c1ccccc1 (stereo not drawn),,9.71% (inactive)
Cc1ccc(NC(=O)CN(C)CC(=O)Nc2cccc(F)c2)cc1[N+](=O)[O-],4.47 µM (active),
CC(Cl)Cl,,4.63% (inactive)
c1ccc2sc(SNC3CCCCC3)nc2c1,,2.39% (inactive)
CN1CCN(c2cc(N3CCNCC3)ccc2[N+](=O)[O-])CC1,,-5.63% (inactive)
CCCCCn1c(=O)c(C(=O)NCc2ccccn2)c(O)c2ccccc21,17.8 µM (active),
Fc1ccc(C(OCCN2CCN(C/C=C\c3ccccc3)CC2)c2ccc(F)cc2)cc1,15.8 µM (active),
COc1cc(-n2c(=S)[nH]c3ccc(C)cc3c2=O)c(Cl)cc1Cl,5.62 µM (active),
C[C@@]12CC[C@H]3[C@@H](CC[C@]4(O)C[C@H](O)CC[C@@]34C=O)[C@]1(O)CC[C@@H]2C1=CC(=O)OC1,,4.3% [at 17 µM] (inactive)
NC[C@H](O)c1ccc(O)cc1,,4.06% [at 17 µM] (inactive)
CCCCC(=O)N/N=C/c1c(O)n(CCC2=CCCCC2)c(=O)[nH]c1=O,,1.97% (inactive)
